Laboratory results reported in PubChem BioAssay (NCATS).
Records with an inconclusive call do not appear. Activity calls are given as the source filed them. The call rests on the fitted dose curve; in most records, active means well fitted curve in the direction sought with a large enough effect; inconclusive means small, poorly fitted or top-dose-only effect, or another doubt; inactive means no such curve, though single readings can be large; an effect the other way counts as inactive or inconclusive.

Tests used:
[1] = Quantitative High-Throughput drug screen in 47 multiple myeloma cell lines against the NCATS MIPE library collection: KMS26_JCRB cell viability assay (AID 1918975); further: nearly all actives have a fitted effect of over 45% in size
Outline: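 Luminescent ATP measurement with CellTiter-Glo gives viability, scaled between DMSO-only wells (100%) and media-only wells (0%). Cells, 500 per well, faced library compounds for 48 hours at 37C.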

[2] = Quantitative High-Throughput drug screen in 47 multiple myeloma cell lines against the NCATS MIPE library collection: MMM1_PLB cell viability assay (AID 1918976); further: nearly all actives have a fitted effect of over 35% in size
Outline: (§1)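 Inhibition of viability over 48 h was scored by ATP content (CellTiter-Glo) in 500-cell wells. Zero and full viability were defined by media-only and DMSO-only wells.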

[3] = Quantitative High-Throughput drug screen in 47 multiple myeloma cell lines against the NCATS MIPE library collection: MOLP8_DSMZ cell viability assay (AID 1918977); further: nearly all actives have a fitted effect of over 45% in size
Outline: as §1

[4] = Quantitative High-Throughput drug screen in 47 multiple myeloma cell lines against the NCATS MIPE library collection: NCIH929_DSMZ cell viability assay (AID 1918978); further: nearly all actives have a fitted effect of over 35% in size
Outline: as §1

[5] = Quantitative High-Throughput drug screen in 47 multiple myeloma cell lines against the NCATS MIPE library collection: MM1S_ATCC cell viability assay (AID 1918980); further: nearly all actives have a fitted effect of over 45% in size
Outline: as §1

[6] = Quantitative High-Throughput drug screen in 47 multiple myeloma cell lines against the NCATS MIPE library collection: MM1R_ATCC cell viability assay (AID 1918981); further: nearly all actives have a fitted effect of over 35% in size
Outline: as §1

[7] = Quantitative High-Throughput drug screen in 47 multiple myeloma cell lines against the NCATS MIPE library collection: LP1_DSMZ cell viability assay (AID 1918982); further: nearly all actives have a fitted effect of over 35% in size
Outline: as §1

[8] = Quantitative High-Throughput drug screen in 47 multiple myeloma cell lines against the NCATS MIPE library collection: KMS28PE_JCRB cell viability assay (AID 1918983); further: nearly all actives have a fitted effect of over 35% in size
Outline: as §1

[9] = Quantitative High-Throughput drug screen in 47 multiple myeloma cell lines against the NCATS MIPE library collection: L363_DSMZ cell viability assay (AID 1918984); further: nearly all actives have a fitted effect of over 40% in size
Outline: as §1

[10] = Quantitative High-Throughput drug screen in 47 multiple myeloma cell lines against the NCATS MIPE library collection: KMS34_JCRB cell viability assay (AID 1918985); further: nearly all actives have a fitted effect of over 40% in size
Outline: as §1

[11] = Quantitative High-Throughput drug screen in 47 multiple myeloma cell lines against the NCATS MIPE library collection: OCIMY5_PLB cell viability assay (AID 1918988); further: nearly all actives have a fitted effect of over 65% in size
Outline: as §1

[12] = Quantitative High-Throughput drug screen in 47 multiple myeloma cell lines against the NCATS MIPE library collection: OPM1_PLB cell viability assay (AID 1918989); further: nearly all actives have a fitted effect of over 40% in size
Outline: as §1

[13] = Quantitative High-Throughput drug screen in 47 multiple myeloma cell lines against the NCATS MIPE library collection: SKMM1_PLB cell viability assay (AID 1919863); conditions: SKMM1 myeloma viability, CellTiter-Glo ATP, 48 h; viability: active compounds read low; further: nearly all actives have a fitted effect of over 35% in size; on viability: series mostly up to about 46 µM
Outline: as §1

[14] = Quantitative High-Throughput drug screen in 47 multiple myeloma cell lines against the NCATS MIPE library collection: U266_ATCC cell viability assay (AID 1919864); further: nearly all actives have a fitted effect of over 35% in size
Outline: as §1

[15] = Quantitative High-Throughput drug screen in 47 multiple myeloma cell lines against the NCATS MIPE library collection: XG6_PLB cell viability assay (AID 1919865); further: nearly all actives have a fitted effect of over 40% in size
Outline: as §1

[16] = Quantitative High-Throughput drug screen in 47 multiple myeloma cell lines against the NCATS MIPE library collection: VP6_DJ cell viability assay (AID 1919867); further: nearly all actives have a fitted effect of over 40% in size
Outline: as §1

[17] = Quantitative High-Throughput drug screen in 47 multiple myeloma cell lines against the NCATS MIPE library collection: KMS20_JCRB cell viability assay (AID 1918973); further: nearly all actives have a fitted effect of over 45% in size
Outline: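 CellTiter-Glo ATP luminescence gave viability after 48 h compound treatment at 37C of 500 multiple myeloma cells per well. Normalisation used DMSO-only wells as 100% and media-only wells as 0% viability; primary qHTS of approved and investigational drugs.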

[18] = Quantitative High-Throughput drug screen in 47 multiple myeloma cell lines against the NCATS MIPE library collection: OCIMY1_PLB cell viability assay (AID 1918979); further: nearly all actives have a fitted effect of over 35% in size; on viability: series mostly up to about 46 µM
Outline: as §1

[19] = Quantitative High-Throughput drug screen in 47 multiple myeloma cell lines against the NCATS MIPE library collection: OCIMY7_PLB cell viability assay (AID 1918987); further: nearly all actives have a fitted effect of over 65% in size
Outline: as §1

[20] = Quantitative High-Throughput drug screen in 47 multiple myeloma cell lines against the NCATS MIPE library collection: XG1_PLB cell viability assay (AID 1919866); further: nearly all actives have a fitted effect of over 35% in size
Outline: as §1
Potency means the concentration at half of the fitted maximal effect.

CCc1c2c(nc3ccc(OC(=O)N4CCC(N5CCCCC5)CC4)cc13)-c1cc3c(c(=O)n1C2)COC(=O)[C@]3(O)CC
active: Potency [1] 0.166 µM | Potency [2] 0.935 µM | Potency [3] 0.148 µM | Potency [4] 16.6 µM | Potency [5] 1.32 µM | Potency [6] 1.05 µM | Potency [7] 0.59 µM | Potency [8] 1.87 µM | Potency [9] 0.0372 µM | Potency [10] 1.18 µM | Potency [11] 1.48 µM | Potency [12] 13.2 µM | Potency [13] 0.526 µM | Potency [14] 0.166 µM | Potency [15] 0.418 µM | Potency [16] 1.18 µM

CNC1CCCN(c2c(F)cc3c(=O)c(C(=O)O)cn(C4CC4)c3c2OC)C1 (stereo unspecified)
inactive: Potency [17] | Potency [18] | Potency [6] | Potency [7] | Potency [8] | viability [13] 118% | Potency [15] | Potency [20]
active: Potency [5] 11.8 µM | Potency [19] 1.32 µM | Potency [12] 5.9 µM

NC(=O)c1cccnc1
active: Potency [15] 16.6 µM
inactive: Potency [17] | Potency [3] | Potency [4] | Potency [18] | Potency [5] | Potency [6] | Potency [7] | Potency [11] | Potency [12] | viability [13] 105% | Potency [14] | Potency [20] | Potency [16]

CC1=CC(=O)c2ccccc2C1=O
active: Potency [1] 10.5 µM | Potency [2] 8.33 µM | Potency [5] 18.7 µM | Potency [6] 9.35 µM | Potency [7] 23.5 µM | Potency [11] 16.6 µM | Potency [12] 23.5 µM | Potency [13] 16.6 µM | Potency [14] 18.7 µM | Potency [15] 14.8 µM | Potency [20] 23.5 µM | Potency [16] 16.6 µM

COC(=O)Nc1nc2ccc(Sc3ccccc3)cc2[nH]1
active: Potency [1] 18.7 µM | Potency [2] 18.7 µM | Potency [3] 13.2 µM | Potency [4] 8.33 µM | Potency [18] 3.32 µM | Potency [6] 4.18 µM | Potency [7] 2.35 µM | Potency [8] 5.26 µM | Potency [9] 0.469 µM | Potency [11] 1.18 µM | Potency [12] 1.66 µM | Potency [13] 3.32 µM | Potency [16] 1.05 µM

CCn1cc(C(=O)O)c(=O)c2cc(F)c(N3CCNCC3)nc21
inactive: Potency [17] | Potency [9] | Potency [11] | Potency [12] | viability [13] 102% | Potency [15] | Potency [20]

CCOCC(O)COc1ccc(NC(=O)CC[S+](C)C)cc1 (stereo unspecified)
inactive: Potency [17] | Potency [3] | Potency [4] | Potency [6] | Potency [7] | Potency [9] | Potency [10] | Potency [11] | Potency [12] | viability [13] 111% | Potency [15] | Potency [20] | Potency [16]

CNNCc1ccc(C(=O)NC(C)C)cc1
active: Potency [1] 18.7 µM | Potency [2] 8.33 µM | Potency [6] 11.8 µM | Potency [8] 13.2 µM | Potency [11] 16.6 µM | Potency [13] 9.35 µM
inactive: Potency [4] | Potency [18] | Potency [12] | Potency [14] | Potency [15] | Potency [20] | Potency [16]

COc1cc2c(Nc3ccc(Br)cc3F)ncnc2cc1OCC1CCN(C)CC1
active: Potency [17] 9.35 µM | Potency [6] 23.5 µM | Potency [8] 16.6 µM | Potency [11] 18.7 µM | Potency [12] 6.62 µM | Potency [14] 20.9 µM | Potency [15] 7.43 µM | Potency [20] 7.43 µM

NNC(=O)c1ccncc1
inactive: Potency [17] | Potency [3] | Potency [18] | Potency [6] | Potency [7] | Potency [9] | Potency [12] | Potency [15] | Potency [20] | Potency [16]

CCCCCCNC(=O)n1cc(F)c(=O)[nH]c1=O
active: Potency [3] 6.62 µM | Potency [4] 11.8 µM | Potency [5] 20.9 µM | Potency [6] 4.18 µM | Potency [7] 11.8 µM | Potency [16] 5.26 µM
inactive: Potency [17] | Potency [18] | Potency [8] | Potency [12]

C[C@]12C=CC(=O)C=C1CC[C@@H]1[C@@H]2C(=O)C[C@@]2(C)[C@H]1CC[C@]2(O)C(=O)CO
active: Potency [17] 0.129 µM
inactive: Potency [18] | Potency [6] | Potency [7] | Potency [8] | Potency [10] | Potency [11] | viability [13] 141% | Potency [14] | Potency [15] | Potency [16]

N[C@@H](Cc1ccc(O)c(O)c1)C(=O)O
active: Potency [13] 26.4 µM
inactive: Potency [17] | Potency [7] | Potency [14] | Potency [15] | Potency [20]

NC(=O)c1cccc(N)c1
inactive: Potency [17] | Potency [18] | Potency [6] | Potency [7] | Potency [8] | Potency [10] | Potency [11] | Potency [12] | viability [13] 132% | Potency [14]
active: Potency [4] 16.6 µM | Potency [16] 8.33 µM

COC(=O)Nc1nc2ccc(C(=O)c3ccccc3)cc2[nH]1
active: Potency [17] 1.32 µM | Potency [4] 3.72 µM | Potency [18] 0.833 µM | Potency [5] 3.72 µM | Potency [6] 1.66 µM | Potency [7] 1.87 µM | Potency [11] 0.418 µM | Potency [12] 1.66 µM | Potency [13] 0.332 µM | Potency [14] 14.8 µM | Potency [15] 0.418 µM | Potency [20] 0.332 µM | Potency [16] 2.35 µM

OC(Cn1cncn1)(Cn1cncn1)c1ccc(F)cc1F
active: Potency [2] 10.5 µM
inactive: Potency [1] | Potency [18] | Potency [7] | Potency [8] | Potency [11] | Potency [12] | Potency [14] | Potency [15] | Potency [20] | Potency [16]

OCc1ccc(-c2nn(Cc3ccccc3)c3ccccc23)o1
active: Potency [17] 1.87 µM | Potency [2] 1.05 µM | Potency [5] 4.18 µM | Potency [6] 8.33 µM | Potency [11] 16.6 µM | Potency [12] 18.7 µM | Potency [13] 5.9 µM
inactive: Potency [18] | Potency [9] | Potency [10] | Potency [20]
